PubChem BioAssay (NCATS)
Results filed as inconclusive are left out. Calls of active or inactive are those of the source. Unless noted, calls follow the shape of the dose curve; as a rule, active = well fitted curve in the direction sought with a large enough effect; inconclusive = small, poorly fitted or top-dose-only effect, or another doubt; inactive = no such curve, though single readings can be large; an effect the other way counts as inactive or inconclusive.

Assays:
[1] = molecular target: Glucocorticoid receptor (Homo sapiens) (UniProt P04150); experiment: GR-GFP Redistribution (AID 450;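 active = compounds whose dose series gives a full or clear partial fitted curve of increased nuclear translocation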; also: potency is read from the fitted curve at half-maximal effect)
[2] = molecular target: Glucocorticoid receptor (Homo sapiens) (UniProt P04150); experiment: GR-EFC Redistribution (AID 451; calls by dose curve; also: potency is read from the fitted curve at half-maximal effect); settings: CHO-K1 GR-EFC translocation, beta-gal luminescence, 2 h
In short: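 CHO-K1 cells expressing nuclear EA and GR-ED fragments of b-gal; compounds titrated up to 46 uM final, 2 h at 37 C. GR nuclear translocation read as complemented b-gal luminescence after 1 h RT detection.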

[3] = molecular target: Mitogen-activated protein kinase 10 (Mus musculus) (UniProt Q61831); experiment: JNK3 AlphaScreen Assay (AID 530; active = well fitted curve in either direction with a large enough effect, not every such curve was filed as active;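 also: kinase came from lysate of stimulated human HepG2 cells; signal reports phosphorylation of biotinylated GST-cJun 1-79 at Ser73 with 10 µM ATP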)
In short: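 HepG2 lysate (IL-1b/TNFa pre-activated) + biotin-GST-cJun 1-79 + anti-pSer73 cJun; cpd titration, 15 min RT; ATP 10 uM start; Tris pH 7.6, MgCl2, DTT, vanadate; beads in EDTA buffer; AlphaScreen.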

[4] = molecular target: 3',5'-cyclic-AMP phosphodiesterase 4B (Homo sapiens) (UniProt Q07343); experiment: qHTS Assay for Inhibitors of PDE-IV (AID 607; active = well fitted activation curve with a large enough effect in the main read-out, with a control signal flat, not every such curve was filed as active)
In short: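 HEK293 ACTOne cells with CNG channel (1000/well), endogenous PDE4; membrane potential dye, compounds up to 22.9 uM final. Fluorescence Ex 535/Em 590; RO 20-1724 (100 uM final) as reference.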

[5] = molecular target: Cytochrome P450 3A4 (Homo sapiens) (UniProt P08684); experiment: qHTS Assay for Activators of Cytochrome P450 3A4 (AID 885); also: nearly all actives have a fitted effect of over 65% in size
In short: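 Human CYP3A4 dealkylates Luciferin-PPXE to luciferin, which luciferase detection converts to light. Substrate was at its KM (25uM), buffer 200mM KPO4, reaction 60 min at RT.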

[6] = molecular target: Luciferin 4-monooxygenase (Photinus pyralis) (UniProt P08659); experiment: Biochemical firefly luciferase enzyme assay for NPC (AID 624030);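 also: purified P. pyralis luciferase at 10 nM with luciferin and ATP substrate; nearly all actives have a fitted effect of over 70% in size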
In short: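 Purified P. pyralis luciferase at 10 nM in 50 mM Tris Acetate (final), luminescence read within 5 minutes of enzyme addition to compounds. Activity normalised to PTC124 versus DMSO; concentration-response curves classed by r2, magnitude and activity.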

[7] = S16 Schwann cell viability assay (CellTiter-Glo assay) (AID 624031);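 also: native untransfected S16 rat Schwann cells; cellular ATP luminescence as a viability measure; nearly all actives have a fitted effect of over 70% in size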
In short: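 Concentration-effect curves come from CellTiter-Glo luminescence of S16 rat Schwann cells after 24 h compound exposure. Each reading was normalized to DMSO wells (0%) and wells without cells, and curves were ranked by r2 and response magnitude.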

[8] = S16 Schwann cell PMP22 intronic element beta-lactamase assay (AID 624044; calls by dose curve; also: nearly all actives have a fitted effect of over 15% in size); settings: S16 rat Schwann cells, PMP22 element beta-lactamase FRET, 24 h; ratio activity, negative = inhibition: at 38.3 µM (top of the series)
In short: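 Beta-lactamase reporter under a PMP22 intronic regulatory element in stable S16 rat Schwann cells; 24 h compound exposure. 460 nm blue signal normalized between DMSO (0%) and potassium clavulanate, with 535 nm FRET tracking viability; curves classed by r2 and response.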

PC49 = experiment: qHTS profiling for inhibitors of Plasmodium falciparum proliferation (AID 504749); also: nearly all actives have a fitted effect of over 60% in size; settings: P. falciparum in erythrocytes, SYBR Green DNA, 72 h; series mostly up to 28.7 µM
In short: (§1)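 SYBR Green fluorescence (ex 485 nm, em 535 nm) reports parasite DNA after 72 h compound exposure of infected red cells at 0.3% parasitemia, 2.5% hematocrit; signal normalized to 0.29 uM artemisinin and vehicle wells.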

TAB109 = experiment: as above; settings: P. falciparum in erythrocytes, SYBR Green DNA, 72 h; series mostly up to 28.7 µM
In short: as §1

[9] = molecular target: Cytochrome P450 2C9 (Homo sapiens) (UniProt P11712); experiment: qHTS Assay for Inhibitors and Substrates of Cytochrome P450 2C9 (AID 883); also: nearly all actives have a fitted effect of over 60% in size; also: potency is read from the fitted curve at half-maximal effect
In short: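 10nM CYP2C9 + 100uM Luciferin-H (=KM), 25mM KPO4; cpd 10 min 37C; NADPH regen, 60 min 37C; stop/detect with P450 Glo-Buffer 20 min; luminescence. Norm. to 57uM sulphaphenazole as full inhibition.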

[10] = molecular target: Cytochrome P450 2D6 (Homo sapiens) (UniProt P10635); experiment: qHTS Assay for Inhibitors and Substrates of Cytochrome P450 2D6 (AID 891);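 also: luciferin methyl ether substrate demethylated by CYP2D6 with NADPH regeneration; nearly all actives have a fitted effect of over 60% in size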
In short: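 Luminescent read-out of luciferin formed by 5 nM human CYP2D6 demethylating 30 uM Luciferin-ME EGE (Km level) over 60 min at room temperature after NADPH regeneration addition. Data normalized to full inhibition by 1.43 uM quinidine.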

[11] = molecular target: Cytochrome P450 2C19 (Homo sapiens) (UniProt P33261); experiment: qHTS Assay for Inhibitors and Substrates of Cytochrome P450 2C19 (AID 899); also: nearly all actives have a fitted effect of over 60% in size; also: potency is read from the fitted curve at half-maximal effect
In short: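 Luminescent read-out of luciferin formed from Luciferin-H EGE (10uM, equal to KM). Enzyme 5nM in 50mM KPO4; compound added, 10 min at 37C, then NADPH regenerating system for 60 min at 37C. Full inhibition defined by 57uM ketoconazole.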

[12] = molecular target: Tumor susceptibility gene 101 protein (Homo sapiens) (UniProt Q99816); experiment: qHTS Assay for Iinhibitors of HIV-1 Budding by Blocking the Interaction of PTAP/TSG101: Hit Validation (AID 651600); also: nearly all actives have a fitted effect of over 70% in size
In short: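 Measuring PTAP–Tsg101 interaction by FP: protein at 10 uM and fluorescent peptide at 50 nM (final), buffer 10 mM HEPES pH 7.5 with 0.15 M NaCl, 3 mM EDTA, 0.1 mM TCEP, 0.01% Tween 20; 20 min incubation, r.t.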

[13] = molecular target: Cytochrome P450 3A4 (Homo sapiens) (UniProt P08684); experiment: qHTS Assay for Inhibitors and Substrates of Cytochrome P450 3A4 (AID 884); also: potency is read from the fitted curve at half-maximal effect; nearly all actives have a fitted effect of over 50% in size
In short: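 Luminescent readout of luciferin produced by CYP3A4 (20 nM) dealkylation of Luciferin-PPXE, 25 uM (its KM). NADPH-driven reaction ran 60 min at RT after 10 min compound preincubation; data scaled to 57 uM ketoconazole as 100% inhibition.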

[14] = molecular target: DNA dC->dU-editing enzyme APOBEC-3G (Homo sapiens) (UniProt Q9HC16); experiment: qHTS for inhibitors of Vif-A3G interactions: Validation (AID 588379)
In short: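 Yellow fluorescence (Ex 488, Em 500-530) of Vif-coexpressing HeLa A3G-eYFP cells, scanned by Acumen cytometer, reports blocked A3G degradation. Cells plated at 700/well overnight at 37 deg C before compound addition, then a further overnight compound incubation at 37 deg C.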

Measured: Potency

Sequence of Cytochrome P450 2D6 (Homo sapiens) (P10635 whole entry, looked up): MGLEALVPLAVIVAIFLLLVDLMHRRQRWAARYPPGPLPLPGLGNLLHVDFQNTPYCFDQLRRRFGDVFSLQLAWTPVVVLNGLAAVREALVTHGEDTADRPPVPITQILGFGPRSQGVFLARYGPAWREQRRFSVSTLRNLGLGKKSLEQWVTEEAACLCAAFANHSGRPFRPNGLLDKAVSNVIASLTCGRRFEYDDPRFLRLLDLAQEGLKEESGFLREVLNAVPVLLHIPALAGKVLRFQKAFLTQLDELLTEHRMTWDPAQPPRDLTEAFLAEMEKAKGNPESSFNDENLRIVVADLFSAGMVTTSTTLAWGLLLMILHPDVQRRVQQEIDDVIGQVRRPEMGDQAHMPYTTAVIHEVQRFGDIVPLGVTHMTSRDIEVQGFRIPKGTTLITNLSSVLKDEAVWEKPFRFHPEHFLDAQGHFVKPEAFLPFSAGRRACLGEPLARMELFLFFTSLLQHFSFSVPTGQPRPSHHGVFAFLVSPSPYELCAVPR
Sequence of 3',5'-cyclic-AMP phosphodiesterase 4B (Homo sapiens) (Q07343 whole entry, looked up): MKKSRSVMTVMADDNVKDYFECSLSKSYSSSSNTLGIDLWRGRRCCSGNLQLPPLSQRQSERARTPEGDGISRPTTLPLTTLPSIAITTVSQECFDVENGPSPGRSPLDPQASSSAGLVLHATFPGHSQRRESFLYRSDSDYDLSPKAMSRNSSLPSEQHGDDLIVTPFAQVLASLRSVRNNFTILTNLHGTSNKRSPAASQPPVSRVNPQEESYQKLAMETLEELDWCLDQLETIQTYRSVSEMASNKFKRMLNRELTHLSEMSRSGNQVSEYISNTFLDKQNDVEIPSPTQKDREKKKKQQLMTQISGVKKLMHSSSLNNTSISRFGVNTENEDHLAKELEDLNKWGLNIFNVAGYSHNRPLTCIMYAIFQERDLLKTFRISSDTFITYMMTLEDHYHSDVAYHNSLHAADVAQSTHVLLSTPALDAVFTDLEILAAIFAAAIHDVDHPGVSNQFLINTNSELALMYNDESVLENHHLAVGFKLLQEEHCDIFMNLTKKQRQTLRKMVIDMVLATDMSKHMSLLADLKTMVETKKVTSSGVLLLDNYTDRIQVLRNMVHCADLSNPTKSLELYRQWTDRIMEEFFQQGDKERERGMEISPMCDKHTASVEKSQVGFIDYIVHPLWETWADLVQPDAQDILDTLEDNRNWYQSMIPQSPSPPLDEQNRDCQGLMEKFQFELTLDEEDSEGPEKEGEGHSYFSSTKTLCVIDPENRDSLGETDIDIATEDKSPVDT
Sequence of Glucocorticoid receptor (Homo sapiens) (P04150 whole entry, looked up, the tested form may be a part): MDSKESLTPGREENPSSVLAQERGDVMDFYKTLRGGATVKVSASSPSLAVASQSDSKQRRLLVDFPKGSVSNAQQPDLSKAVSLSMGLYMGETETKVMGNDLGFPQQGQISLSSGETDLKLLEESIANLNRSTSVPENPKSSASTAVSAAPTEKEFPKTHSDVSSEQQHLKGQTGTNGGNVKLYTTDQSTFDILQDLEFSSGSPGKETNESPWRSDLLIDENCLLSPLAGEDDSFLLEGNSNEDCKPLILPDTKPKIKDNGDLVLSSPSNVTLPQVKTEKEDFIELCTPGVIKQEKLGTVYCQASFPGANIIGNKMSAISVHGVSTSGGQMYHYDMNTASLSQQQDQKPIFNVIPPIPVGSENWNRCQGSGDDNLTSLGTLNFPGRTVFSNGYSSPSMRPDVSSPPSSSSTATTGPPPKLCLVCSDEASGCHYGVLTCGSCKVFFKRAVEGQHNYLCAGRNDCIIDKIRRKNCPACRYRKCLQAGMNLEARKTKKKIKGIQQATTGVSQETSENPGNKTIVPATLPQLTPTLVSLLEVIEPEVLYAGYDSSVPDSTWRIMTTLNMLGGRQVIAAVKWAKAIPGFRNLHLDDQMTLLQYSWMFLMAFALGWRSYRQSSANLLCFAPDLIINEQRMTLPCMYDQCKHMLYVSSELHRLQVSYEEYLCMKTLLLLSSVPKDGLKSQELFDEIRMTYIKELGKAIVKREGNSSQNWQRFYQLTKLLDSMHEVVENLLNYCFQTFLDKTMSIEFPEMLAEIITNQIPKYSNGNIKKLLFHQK
Sequence of Cytochrome P450 2C9 (Homo sapiens) (P11712 whole entry, looked up): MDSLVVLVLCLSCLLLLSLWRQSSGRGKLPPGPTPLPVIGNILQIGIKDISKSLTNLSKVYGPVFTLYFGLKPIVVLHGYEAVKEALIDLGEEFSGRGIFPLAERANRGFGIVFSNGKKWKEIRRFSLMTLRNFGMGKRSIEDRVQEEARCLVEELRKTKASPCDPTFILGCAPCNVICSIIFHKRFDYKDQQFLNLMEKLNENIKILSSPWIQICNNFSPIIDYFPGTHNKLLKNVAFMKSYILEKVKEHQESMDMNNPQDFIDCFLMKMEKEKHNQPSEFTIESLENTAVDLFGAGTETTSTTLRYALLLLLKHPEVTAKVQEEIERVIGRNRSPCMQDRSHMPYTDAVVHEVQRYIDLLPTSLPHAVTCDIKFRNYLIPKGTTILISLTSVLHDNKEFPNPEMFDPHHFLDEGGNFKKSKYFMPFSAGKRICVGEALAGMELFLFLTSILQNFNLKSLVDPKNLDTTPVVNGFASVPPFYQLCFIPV
Sequence of Cytochrome P450 3A4 (Homo sapiens) (P08684 whole entry, looked up): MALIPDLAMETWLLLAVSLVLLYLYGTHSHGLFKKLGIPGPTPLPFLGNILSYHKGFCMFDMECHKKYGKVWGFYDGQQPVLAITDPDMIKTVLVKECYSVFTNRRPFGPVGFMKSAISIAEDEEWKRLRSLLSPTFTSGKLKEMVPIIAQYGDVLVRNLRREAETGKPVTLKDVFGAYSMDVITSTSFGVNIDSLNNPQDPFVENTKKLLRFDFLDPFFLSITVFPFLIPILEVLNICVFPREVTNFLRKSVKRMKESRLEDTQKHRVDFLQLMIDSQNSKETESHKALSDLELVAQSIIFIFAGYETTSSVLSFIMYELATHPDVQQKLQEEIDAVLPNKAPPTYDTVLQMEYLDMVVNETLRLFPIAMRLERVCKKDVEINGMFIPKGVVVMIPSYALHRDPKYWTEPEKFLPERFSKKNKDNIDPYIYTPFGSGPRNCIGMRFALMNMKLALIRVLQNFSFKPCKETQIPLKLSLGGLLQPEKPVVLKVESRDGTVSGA
Sequence of Cytochrome P450 2C19 (Homo sapiens) (P33261 whole entry, looked up): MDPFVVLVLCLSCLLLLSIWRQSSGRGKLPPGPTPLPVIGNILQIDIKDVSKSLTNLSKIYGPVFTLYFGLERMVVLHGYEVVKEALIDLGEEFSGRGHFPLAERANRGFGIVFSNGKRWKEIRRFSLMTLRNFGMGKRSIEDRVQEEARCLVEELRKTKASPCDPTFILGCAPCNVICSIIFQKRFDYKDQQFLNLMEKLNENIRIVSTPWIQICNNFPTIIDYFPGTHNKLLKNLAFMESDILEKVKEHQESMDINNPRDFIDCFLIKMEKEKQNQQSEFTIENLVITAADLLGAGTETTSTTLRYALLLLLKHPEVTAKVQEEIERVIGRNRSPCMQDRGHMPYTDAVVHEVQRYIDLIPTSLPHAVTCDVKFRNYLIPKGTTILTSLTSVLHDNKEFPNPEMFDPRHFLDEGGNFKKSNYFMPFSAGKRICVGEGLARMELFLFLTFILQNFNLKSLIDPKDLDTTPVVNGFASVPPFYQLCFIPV
Sequence of DNA dC->dU-editing enzyme APOBEC-3G (Homo sapiens) (Q9HC16 whole entry, looked up): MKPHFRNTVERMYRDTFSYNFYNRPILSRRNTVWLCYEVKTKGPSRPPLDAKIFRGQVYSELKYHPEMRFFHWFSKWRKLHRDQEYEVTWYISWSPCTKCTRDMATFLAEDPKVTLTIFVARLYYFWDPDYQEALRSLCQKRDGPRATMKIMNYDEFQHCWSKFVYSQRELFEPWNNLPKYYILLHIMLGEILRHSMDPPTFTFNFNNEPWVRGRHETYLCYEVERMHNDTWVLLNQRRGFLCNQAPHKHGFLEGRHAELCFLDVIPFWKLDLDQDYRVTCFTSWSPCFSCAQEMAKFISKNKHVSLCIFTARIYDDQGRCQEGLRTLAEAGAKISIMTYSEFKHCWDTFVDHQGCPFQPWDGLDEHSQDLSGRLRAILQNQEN
Sequence of Luciferin 4-monooxygenase (Photinus pyralis) (P08659 whole entry, looked up): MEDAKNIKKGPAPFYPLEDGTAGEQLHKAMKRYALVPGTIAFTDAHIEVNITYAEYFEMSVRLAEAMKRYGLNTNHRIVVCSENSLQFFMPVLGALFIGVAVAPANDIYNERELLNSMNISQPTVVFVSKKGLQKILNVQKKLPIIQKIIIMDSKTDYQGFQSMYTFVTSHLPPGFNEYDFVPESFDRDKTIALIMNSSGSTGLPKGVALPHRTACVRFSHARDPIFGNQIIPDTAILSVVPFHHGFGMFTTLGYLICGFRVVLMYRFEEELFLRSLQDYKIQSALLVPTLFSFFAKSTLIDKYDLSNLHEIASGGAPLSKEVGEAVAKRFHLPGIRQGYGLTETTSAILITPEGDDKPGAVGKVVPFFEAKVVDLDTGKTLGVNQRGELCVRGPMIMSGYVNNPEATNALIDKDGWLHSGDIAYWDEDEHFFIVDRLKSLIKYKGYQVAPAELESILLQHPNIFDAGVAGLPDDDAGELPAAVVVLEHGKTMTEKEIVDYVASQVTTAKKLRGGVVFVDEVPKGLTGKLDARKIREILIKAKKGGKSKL
Sequence of Tumor susceptibility gene 101 protein (Homo sapiens) (Q99816 whole entry, looked up): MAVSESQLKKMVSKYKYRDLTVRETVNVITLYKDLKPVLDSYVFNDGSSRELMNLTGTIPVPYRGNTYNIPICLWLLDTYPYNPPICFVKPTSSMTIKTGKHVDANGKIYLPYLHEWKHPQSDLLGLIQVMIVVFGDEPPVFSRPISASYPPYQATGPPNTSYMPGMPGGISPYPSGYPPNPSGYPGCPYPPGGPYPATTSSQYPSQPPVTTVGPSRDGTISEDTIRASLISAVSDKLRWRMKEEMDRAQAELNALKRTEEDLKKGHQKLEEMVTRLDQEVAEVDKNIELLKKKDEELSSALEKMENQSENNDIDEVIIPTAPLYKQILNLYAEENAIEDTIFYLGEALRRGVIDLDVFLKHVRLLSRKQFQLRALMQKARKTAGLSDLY

CCCC[C@H]1C(=O)N(c2ccccc2)N(c2ccc(O)cc2)C1=O
inactive: [1] > 20.6 µM | [2] > 20.6 µM | [3] | [4] | [5] | [6] | [7] | [8] | PC49 | TAB109

C=C[C@@]1(C)C=C2CC[C@@H]3[C@](C)(CCC[C@@]3(C)C(=O)O)[C@H]2CC1
inactive: [1] > 46 µM | [2] > 46 µM | [3] | [4]
active: [9] 6.31 µM

CC(C)C[C@@H](CC(=O)N[C@@H](CCC(=O)O)CC(=O)O)NC(=O)[C@@H]1CCCC[C@H]1NC(=O)C[C@@H](NC(=O)C[C@H](Cc1ccccc1)NC(=O)[C@@H]1CNCC[C@H]1N)C(C)C
inactive: [2] > 46 µM | [3] | [4] | [9] | [10] | [11]

CC1=CC(=O)C2=C(C)CC[C@@H]3[C@H](OC(=O)[C@H]3C)[C@H]12
inactive: [1] > 46 µM | [2] > 46 µM | [3] | [4]

CCN(CC)C(=O)c1sc2nc(-c3cccs3)cc(-c3cccs3)c2c1N
inactive: [1] > 20.6 µM | [12]

CC(=O)OC[C@@H]1O[C@@H](Oc2cc(OC(C)=O)c3c(=O)cc(-c4ccc(OC(C)=O)c(OC(C)=O)c4)oc3c2)[C@H](OC(C)=O)[C@H](OC(C)=O)[C@@H]1OC(C)=O
inactive: [1] > 46 µM | [2] > 46 µM | [3] | [9] | [10]

CC(C)C[C@@H](CC(=O)N[C@@H](CCCN)CC(=O)N[C@@H]1CCNC[C@H]1C(=O)N[C@H](CC(=O)N[C@@H](CCC(=O)O)CC(=O)O)Cc1ccccc1)NC(=O)[C@@H]1CNCC[C@H]1N
inactive: [2] > 46 µM | [3] | [4] | [9] | [10] | [11]

C[C@@H]1O[C@@H](OC[C@@H]2O[C@@H](Oc3c(-c4ccc(O)c(O)c4)oc4cc(O)cc(O)c4c3=O)[C@H](O)[C@H](O)[C@@H]2O)[C@H](O)[C@H](O)[C@@H]1O
inactive: [1] > 46 µM | [2] > 46 µM | [3] | [4] | [9] | [10] | [11]

Cc1ccc(N2CC(C(=O)Nc3ccc(N(C)C)cc3)CC2=O)cc1C (configuration not stated)
inactive: [1] > 20.6 µM

COc1ccc(-c2coc3ccc(O[C@@H]4O[C@@H](COC(C)=O)[C@@H](OC(C)=O)[C@@H](OC(C)=O)[C@H]4OC(C)=O)c(OC(C)=O)c3c2=O)cc1
inactive: [1] > 46 µM | [2] > 46 µM | [9] | [10] | [11]

C=C[C@@](C)(O)CC[C@H]1[C@]2(C)CCCC(C)(C)[C@H]2CC[C@]1(C)O
active: [11] 2 µM
inactive: [1] > 46 µM | [2] > 46 µM | [3] | [10]

C=C1C[C@@]23C[C@]1(O)CC[C@@H]2[C@]12C=C[C@@H](O)[C@@](C)(C(=O)O1)[C@@H]2[C@@H]3C(=O)O
inactive: [1] > 46 µM | [2] > 46 µM | [3]

CCC(=O)Oc1oc(-c2ccccc2)nc1C=Nc1ccccc1OC
inactive: [1] > 20.6 µM

C[C@@H]1C(=O)O[C@H]2[C@@H](O)[C@@]34[C@H]5C[C@H](C(C)(C)C)[C@@]36[C@H](OC(=O)[C@@H]6O)O[C@@]4(C(=O)O5)[C@@]12O
inactive: [1] > 46 µM | [2] > 46 µM | [3] | [4]

O=c1cc(-c2ccccc2)oc2c1ccc1ccccc12
inactive: [1] > 46 µM | [2] > 46 µM | [5] | [14]
active: [13] 12.6 µM | [11] 2 µM

Cc1oc2cc(O)cc(C)c2c(=O)c1-c1cnn(-c2ccccc2)c1
inactive: [1] > 20.6 µM

O=C(O)CCCC[C@@H]1SC[C@H]2NC(=O)N[C@H]12
inactive: [1] > 46 µM | [2] > 46 µM

NCCC[C@@H](CC(=O)N[C@@H]1CCNC[C@H]1C(=O)N[C@H](CC(=O)N[C@@H](CCC(=O)O)CC(=O)O)Cc1ccccc1)NC(=O)C[C@H](Cc1ccccc1)NC(=O)[C@@H]1CCCC[C@H]1N
inactive: [2] > 46 µM | [3] | [4] | [9] | [10] | [11]

C[C@H]1[C@H](C)CC[C@@]2(C(=O)O)CC[C@]3(C)C(=CC[C@@H]4[C@@]5(C)CC[C@H](O)C(C)(C)[C@@H]5CC[C@@]43C)[C@@H]12
inactive: [1] > 46 µM | [2] > 46 µM | [3] | [4]

COc1cc([C@@H]2Oc3cc([C@H]4Oc5cc(O)cc(O)c5C(=O)[C@H]4O)ccc3O[C@H]2CO)ccc1O
active: [9] 2.51 µM
inactive: [1] > 46 µM | [2] > 46 µM | [3] | [4] | [5] | [10] | [14]

NCCC[C@@H](CC(=O)N[C@@H]1CCCC[C@H]1C(=O)N[C@H](CC(=O)N[C@@H](CCC(=O)O)CC(=O)O)Cc1ccccc1)NC(=O)C[C@H](CO)NC(=O)[C@@H]1CCCC[C@H]1N
inactive: [2] > 46 µM | [4] | [10] | [11]

CC(C)C[C@@H](CC(=O)N[C@H](CC(=O)N[C@@H]1CCCC[C@H]1C(=O)N[C@H](CC(=O)N[C@@H](CCC(=O)O)CC(=O)O)Cc1ccccc1)C(C)C)NC(=O)[C@@H]1CNCC[C@H]1N
inactive: [2] > 46 µM | [4] | [10]

NCCC[C@@H](CC(=O)N[C@@H]1CCNC[C@H]1C(=O)N[C@H](CC(=O)N[C@@H](CCC(=O)O)CC(=O)O)Cc1ccccc1)NC(=O)C[C@H](CO)NC(=O)[C@@H]1CNCC[C@H]1N
inactive: [2] > 46 µM | [4] | [10]

CC(C)[C@@H](CC(=O)N[C@@H]1CCCC[C@H]1C(=O)N[C@H](CC(=O)N[C@@H](CCC(=O)O)CC(=O)O)Cc1ccccc1)NC(=O)C[C@H](Cc1ccccc1)NC(=O)[C@@H]1CCCC[C@H]1N
inactive: [2] > 46 µM | [3] | [4] | [9] | [10] | [11]
